Measured values reported in PubChem BioAssay.

Columns and labels:
[1] = biological target: Tumor necrosis factor receptor superfamily member 10B (Homo sapiens) (UniProt O14763); test: caspase-8 TRAIL sensitization, hit retest, confirmation, cell-based, NB7+caspase-8, with/without TRAIL, luminescence panel (AID 651596); conditions: NB7 neuroblastoma + caspase-8, TRAIL sensitization, luminescence viability, with TRAIL, mean of runs, at 10 µM, stronger effect = higher value
[2] = as above; conditions: NB7 neuroblastoma + caspase-8, without TRAIL, luminescence viability, without TRAIL, mean of runs, at 10 µM

Tumor necrosis factor receptor superfamily member 10B (Homo sapiens), sequence (O14763 whole entry, looked up): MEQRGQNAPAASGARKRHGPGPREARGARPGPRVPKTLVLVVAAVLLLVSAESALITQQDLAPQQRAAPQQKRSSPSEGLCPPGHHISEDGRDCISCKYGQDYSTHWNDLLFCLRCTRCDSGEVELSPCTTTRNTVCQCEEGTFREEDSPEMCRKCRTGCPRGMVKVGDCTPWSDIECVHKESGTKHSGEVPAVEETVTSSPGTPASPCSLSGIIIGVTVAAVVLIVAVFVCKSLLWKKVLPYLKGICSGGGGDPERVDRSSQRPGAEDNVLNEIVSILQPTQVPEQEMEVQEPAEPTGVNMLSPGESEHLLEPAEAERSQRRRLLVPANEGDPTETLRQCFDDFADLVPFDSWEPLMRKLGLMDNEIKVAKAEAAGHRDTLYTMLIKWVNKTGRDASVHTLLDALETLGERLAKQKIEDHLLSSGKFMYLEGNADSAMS

SMILES | activity [1] | activity [2]
C[C@H](CO)N1C[C@H](C)[C@@H](CN(C)C(=O)NC2CCCCC2)Oc2c(NS(=O)(=O)c3ccccc3)cccc2C1=O | -8.07% | 1.05%
COC(=O)c1ccc2c(c1)C(C)(C)C(/C=C/c1ccc(OC)c(OC)c1OC)=[N+]2C | 73.8% | 68.9%
C(=C\c1nc2ccccc2[nH]1)/c1ccccc1 | 93.8% | 93.6%
O=C(Nc1nc(-c2nc3ccccc3s2)cs1)C1CC1 | 59% | 69.9%
CC(C)(C)c1ccc(/C=N/NC(=O)c2ccccn2)cc1 | 83.5% | 75%
O=C1CCCCC(=O)[C@H](OC(=O)c2ccccc2)C[C@H](c2ccccc2)O1 | 2.17% | 2.2%
COC(=O)c1c(-c2ccccc2)csc1NC1=NS(=O)(=O)c2ccccc21 | 74.7% | 73.3%
CC1(C)N=C(N)N=C(N)N1c1ccc(OCC(=O)N2CCOCC2)cc1 | 62.7% | 87.2%
O=C(CSc1ncnc2nc[nH]c12)c1ccc(Cl)cc1 | 57.6% | 66%
COc1cccc(CSc2nc3ccncc3[nH]2)c1 | 87.7% | 88.4%
O=C(c1ccncc1)N(Cc1cc2ccccc2[nH]c1=O)C1CCCCC1 | 72.5% | 78.4%
Cc1ccccc1-c1nnc(SCC(=O)Nc2cccnc2Cl)o1 | 68.8% | 61%
NC(=O)c1ccccc1N/C=C/C(=O)c1ccc(F)cc1 | 78.8% | 73%
CS(=O)c1nc(-c2ccc(Br)cc2)cc(-c2ccccc2)c1C#N (stereo not drawn) | 95.7% | 97.8%
COC(=O)C1=C(C(=O)OC)[C@@H]2N(Cc3ccccc3)c3ccccc3[C@@]23C[C@@H](C(=O)OC)N(C(=O)c2cccs2)C3=N1 | 17.8% | -45.8%
CCCOc1ccc(-c2nc(N3CCN(C)CC3)c3ccccc3n2)cc1 | 71% | 67.7%
O=C(COc1cc(F)ccc1[N+](=O)[O-])Nc1cc(S(=O)(=O)N2CCCC2)ccc1Cl | 26.4% | 2.77%
COc1cc2c3nnc(-c4ccc(F)cc4)c-3cn(Cc3ccc(C)cc3)c2cc1OC | 24.2% | 60.6%
COc1cccc(C(=O)Oc2c(CN3CCOCC3)cc(Cl)c3cccnc23)c1 | 49% | 60.3%
CN1/C(=C\C(=O)C[n+]2ccc(C(=O)c3ccccc3)cc2)C(C)(C)c2ccccc21 | 15.8% | 27.4%
C=CCNC(=S)N/N=C/c1ccc(C(F)(F)F)cc1 | 18.5% | 8.22%
O=C(/C=C/[C@H]1O[C@@H](n2cnc3c(NC(=O)c4ccccc4)ncnc32)[C@H](O)[C@@H]1O)NCC1CCCO1 (stereo partly drawn) | -2.52% | -37%
CCCC(=O)OCCNc1cc(Sc2nccn2C)c2nonc2c1[N+](=O)[O-] | 35.8% | 97.2%
COc1cc(C(=O)Oc2ccccc2/C=N/NC(=O)c2ccc(C)cc2)cc(OC)c1OC | 51% | 52.7%

SMILES | activity [1] | activity [2]
COc1ccc2nc(-c3ccc(F)cc3)sc2c1 | 68.2% | 65.7%
Cc1cc(C)nc(NC(=O)/C=C/c2ccc3c(c2)OCO3)c1 | 70.2% | 75.5%
NC(=O)c1ccsc1NC(=O)c1ccc(N2CCCC2=O)cc1 | 87.3% | 85.7%
Cc1ccc(-c2nc3cc(N)ccc3o2)c(C)c1 | 61% | 49.5%
COc1ccc2nc(-c3ccccn3)ccc2c1 | 82.1% | 77.5%
COc1ccccc1N1CCN(c2ccc3ccccc3n2)CC1 | 38.5% | 24.1%
Cc1cccc(NC(=S)NC(=O)c2oc3ccccc3c2C)n1 | 70% | 60.1%
C=CCNc1nc(NCc2ccc(NC(C)=O)cc2)c2sc(-c3ccccc3)cc2n1 | 46.1% | 43.1%
Cc1cccn2c(=O)c3cc(C(=O)NCCc4ccccc4)c(=N)n(Cc4ccco4)c3nc12 | 19.5% | 5.95%
Nc1c(N(CCC2=CCCCC2)C(=O)COc2ccc(F)cc2Cl)c(=O)[nH]c(=O)n1Cc1ccccc1 | 88.3% | 79.4%
Cn1c(N/N=C/c2cc3ccccc3nc2Cl)nc2ccccc21 | 92.3% | 94%
Cc1ccc(C(=O)n2c(N)nc3ccccc32)cc1 | 98.3% | 98.4%
CN(C)c1ccc(-c2nc3ccccc3n2C)cc1 | 92.3% | 89.8%
CN(NC(=O)C(C)(C)C)c1nc(-c2ccccc2)nnc1C(F)(F)F | 43.9% | 55.6%
CN1/C(=C\C(=O)c2cccs2)Sc2ccccc21 | 63% | 61%
O=C(Nc1ccccc1)c1cn2ccccc2n1 | 54.9% | 55.7%
COC(=O)c1sc(NC(=S)NC(=O)c2ccccc2C)nc1C | 58% | 61.3%
O=S(=O)(Nc1nc2ccccc2nc1N1CCc2ccccc2C1)c1ccc(Br)cc1 | 55.5% | 66.2%
CCCCN(C)C(=O)c1cc2cc3ccc(OC)cc3nc2s1 | 69.9% | 70.3%
CN(NC(=O)c1ccc(Cl)cc1)c1nc(-c2ccccc2)nnc1C(F)(F)F | 61.9% | 57.8%
CNS(=O)(=O)c1cccc(C(=O)OCC(=O)c2cc(C)n(CC3CCCO3)c2C)c1 (stereo not drawn) | 77.7% | 67%
Cc1cc(Cl)n2c(nc3cc(F)c(F)cc32)c1C#N | 91.7% | 99.3%
O=C1c2ccccc2S(=O)(=O)c2cc(N3CCOCC3)ccc21 | 73.2% | 73.9%
COc1ccc2nc(Nc3ccccc3OC)sc2c1 | 68.3% | 59.2%

SMILES | activity [1] | activity [2]
C/C(=N\NC(=O)c1ccccn1)c1ccc(Cl)cc1 | 44% | 46%
CC(C)c1nnc(NC(=O)c2c(O)c3cccc4c3n(c2=O)CCC4)s1 | 43.6% | 36.5%
Cc1cccc(NC(=S)N/N=C/c2ccc([N+](=O)[O-])s2)c1 | 37.4% | 36.1%
CC(C)(C)OC(=O)NCCCCCNC(=O)c1[nH]cnc1C(=O)Nc1cc(Br)ccc1F | 78.2% | 63.6%
O=C(Nc1ccncc1)c1ccc(-c2ccccc2)cc1 | 24.3% | 21%
C/C(=N\NC(=O)c1ccc2ccccc2c1)c1cccs1 | 60.5% | 67.2%
N#CCCCC#Cc1ccc2c(c1)COc1c3ccccc3nn1-2 | 78.1% | 75.6%
Cc1onc(-c2ccccc2Cl)c1C(=O)O/N=C(\N)c1cccc([N+](=O)[O-])c1 | 92.2% | 93.3%
COc1cccc(-c2nnc(-c3ccc(C)o3)o2)c1 | 64.9% | 65.2%
C/C(=N/NC(=O)c1ccccn1)c1ccco1 | 35.1% | 41.5%
CCCn1c(Nc2nc3ccccc3n2C)nc2ccccc21 | 38.1% | 50.4%
COc1ccc(NC(=O)c2cc(-c3ccncc3)nc3ccc(Br)cc23)cc1OC | 4.8% | 51.5%
O=C(Nc1ccc2c(c1)CCC2)c1ccc(F)cc1 | 49.5% | 44.1%
N/C(Cc1ccc(Cl)cc1)=N\OC(=O)c1ccc2ccccc2c1 | 98.5% | 95%
CCOc1cc(C(=O)O/N=C(\N)c2ccccn2)cc(OCC)c1OCC | 91.1% | 78.5%
COc1ccc(-c2cn3ccccc3n2)cc1 | 88% | 87.1%
Cc1cc(C)c(C)c(S(=O)(=O)N2CCN(CC(=O)c3c(N)n(Cc4ccccc4)c(=O)n(C)c3=O)CC2)c1C | 76.3% | 79.4%
Cc1ccc(C(C#N)=Cc2ccc3c(c2)OCO3)cc1 | 68.5% | 65.2%
Cc1scc(C(=O)N/N=C/c2ccsc2)c1C | 58.1% | 63.5%
O=C(NCCc1ccccc1)C(c1cccs1)N(C(=O)CCl)c1ccc(Cl)cc1 (stereo not drawn) | 99.5% | 99.5%
CC(C)(C)c1csc(NC(=O)Nc2ccccc2)n1 | 41.3% | 50%
Cc1ccc(NC(=O)c2ccc3c(c2)OCCO3)nc1 | 76.8% | 77.2%
Cc1ccc2nc(-c3sc4nc(C)ccc4c3N)[nH]c2c1 | 23.9% | 7.22%
CS(=O)(=O)c1nc(-c2ccc(Br)cc2)cc(-c2ccccc2)c1C#N | 94% | 98.9%

SMILES | activity [1] | activity [2]
Cc1ccccc1/C(N)=N/OC(=O)/C=C/c1ccccc1 | 98.7% | 97.3%
CC(OC(=O)c1ccc(S(C)(=O)=O)c([N+](=O)[O-])c1)C(=O)NC1C2CC3CC(C2)CC1C3 (stereo not drawn) | 77.8% | 97.9%
CC(C)n1c(/C=C/c2ccccc2)nc2ccccc21 | 63.2% | 69.3%
O=C(CC(Nc1ccc(F)cc1)C(=O)O)c1ccccc1 (stereo not drawn) | 63.3% | 53.1%
Cn1c(N)c(C(=O)COC(=O)c2cc(S(=O)(=O)N3CCOCC3)ccc2F)c(=O)n(C)c1=O | 90.6% | 93.8%
Oc1ccccc1-c1cc(-c2ccccc2)no1 | 46.3% | 37.7%
CC(C)Nc1ccc(-n2nc3ccccc3[n+]2[O-])cc1 | 62.5% | 61%
Cc1ccc(-c2nnc(-c3cccc4ccccc34)o2)cc1 | 58.2% | 44%
CCCCn1c(NS(=O)(=O)c2ccc(C)cc2)c(S(=O)(=O)c2ccccc2)c2nc3ccccc3nc21 | -5.92% | -15%
O=C(Nc1ccc2c(c1)OCCO2)C(=O)c1c[nH]c2ccccc12 | 83.2% | 90.5%
COc1ccc(-c2ccc3sc4ccccc4c(=O)c3c2)cn1 | 63.2% | 61.5%
Cc1ccc2nc(NC(=O)c3ccco3)sc2c1 | 80.4% | 76.2%
Cc1ccccc1Nc1nn2c(=O)c3ccccc3nc2s1 | 54.2% | 62.8%
C#Cc1ccc(NC(=O)C2(C)CCN2C(=O)CC(c2ccccc2)c2ccccc2)cc1 (stereo not drawn) | 94.4% | 89%
O=c1cc(-c2ccccc2)oc2ccc3ccccc3c12 | 92.2% | 90.1%
CC(C)c1nnc(NC(=O)c2nc(S(=O)(=O)Cc3ccc(F)cc3)ncc2Cl)s1 | 72.9% | 41.8%
CC(C)c1ccc(NC(=O)Nc2nc(C(N)CCc3ccccc3)cs2)cc1 (stereo not drawn) | 86.8% | 98.2%
COc1ccc(C(=O)Nc2ccc3c(c2)OCCO3)cc1 | 77.6% | 70%
O=C1C(=Cc2ccc(Cl)cc2)CCc2ccccc21 | 85.8% | 78.7%
CC1CCN(c2ccc(-c3ccc(NC(=O)C(F)(F)F)cc3)nn2)CC1 | 94.6% | 96%
CCS(=O)(=O)c1ncc(Cl)c(C(=O)Nc2ccc(C)cc2)n1 | 78.6% | 86.8%
O=[N+]([O-])c1ccc(-c2nc(C(Cl)Cl)c3ccccc3n2)cc1 | 56.8% | 96.3%
